Assay results from the supplement of paper PMC11732987, “Enantioselective OTUD7B fragment discovery through chemoproteomics screening and high-throughput optimisation” (Communications Chemistry, 2025).

Columns and labels:
Assay in all cases: log2 ratio of Biotin-Ahx-Ub-VS probe labelling (fragment/DMSO); higher = less target engagement (more negative = stronger competition), active = hit call of the paper (q ≤ 0.05, log2 ratio ≤ -1)
Conditions in all cases: compound concentration: 200 uM; treatment time: 3 h
USP9X = USP9X (UniProt Q93008)
Chain of USP9X (Q93008 whole entry, the tested form may be a part): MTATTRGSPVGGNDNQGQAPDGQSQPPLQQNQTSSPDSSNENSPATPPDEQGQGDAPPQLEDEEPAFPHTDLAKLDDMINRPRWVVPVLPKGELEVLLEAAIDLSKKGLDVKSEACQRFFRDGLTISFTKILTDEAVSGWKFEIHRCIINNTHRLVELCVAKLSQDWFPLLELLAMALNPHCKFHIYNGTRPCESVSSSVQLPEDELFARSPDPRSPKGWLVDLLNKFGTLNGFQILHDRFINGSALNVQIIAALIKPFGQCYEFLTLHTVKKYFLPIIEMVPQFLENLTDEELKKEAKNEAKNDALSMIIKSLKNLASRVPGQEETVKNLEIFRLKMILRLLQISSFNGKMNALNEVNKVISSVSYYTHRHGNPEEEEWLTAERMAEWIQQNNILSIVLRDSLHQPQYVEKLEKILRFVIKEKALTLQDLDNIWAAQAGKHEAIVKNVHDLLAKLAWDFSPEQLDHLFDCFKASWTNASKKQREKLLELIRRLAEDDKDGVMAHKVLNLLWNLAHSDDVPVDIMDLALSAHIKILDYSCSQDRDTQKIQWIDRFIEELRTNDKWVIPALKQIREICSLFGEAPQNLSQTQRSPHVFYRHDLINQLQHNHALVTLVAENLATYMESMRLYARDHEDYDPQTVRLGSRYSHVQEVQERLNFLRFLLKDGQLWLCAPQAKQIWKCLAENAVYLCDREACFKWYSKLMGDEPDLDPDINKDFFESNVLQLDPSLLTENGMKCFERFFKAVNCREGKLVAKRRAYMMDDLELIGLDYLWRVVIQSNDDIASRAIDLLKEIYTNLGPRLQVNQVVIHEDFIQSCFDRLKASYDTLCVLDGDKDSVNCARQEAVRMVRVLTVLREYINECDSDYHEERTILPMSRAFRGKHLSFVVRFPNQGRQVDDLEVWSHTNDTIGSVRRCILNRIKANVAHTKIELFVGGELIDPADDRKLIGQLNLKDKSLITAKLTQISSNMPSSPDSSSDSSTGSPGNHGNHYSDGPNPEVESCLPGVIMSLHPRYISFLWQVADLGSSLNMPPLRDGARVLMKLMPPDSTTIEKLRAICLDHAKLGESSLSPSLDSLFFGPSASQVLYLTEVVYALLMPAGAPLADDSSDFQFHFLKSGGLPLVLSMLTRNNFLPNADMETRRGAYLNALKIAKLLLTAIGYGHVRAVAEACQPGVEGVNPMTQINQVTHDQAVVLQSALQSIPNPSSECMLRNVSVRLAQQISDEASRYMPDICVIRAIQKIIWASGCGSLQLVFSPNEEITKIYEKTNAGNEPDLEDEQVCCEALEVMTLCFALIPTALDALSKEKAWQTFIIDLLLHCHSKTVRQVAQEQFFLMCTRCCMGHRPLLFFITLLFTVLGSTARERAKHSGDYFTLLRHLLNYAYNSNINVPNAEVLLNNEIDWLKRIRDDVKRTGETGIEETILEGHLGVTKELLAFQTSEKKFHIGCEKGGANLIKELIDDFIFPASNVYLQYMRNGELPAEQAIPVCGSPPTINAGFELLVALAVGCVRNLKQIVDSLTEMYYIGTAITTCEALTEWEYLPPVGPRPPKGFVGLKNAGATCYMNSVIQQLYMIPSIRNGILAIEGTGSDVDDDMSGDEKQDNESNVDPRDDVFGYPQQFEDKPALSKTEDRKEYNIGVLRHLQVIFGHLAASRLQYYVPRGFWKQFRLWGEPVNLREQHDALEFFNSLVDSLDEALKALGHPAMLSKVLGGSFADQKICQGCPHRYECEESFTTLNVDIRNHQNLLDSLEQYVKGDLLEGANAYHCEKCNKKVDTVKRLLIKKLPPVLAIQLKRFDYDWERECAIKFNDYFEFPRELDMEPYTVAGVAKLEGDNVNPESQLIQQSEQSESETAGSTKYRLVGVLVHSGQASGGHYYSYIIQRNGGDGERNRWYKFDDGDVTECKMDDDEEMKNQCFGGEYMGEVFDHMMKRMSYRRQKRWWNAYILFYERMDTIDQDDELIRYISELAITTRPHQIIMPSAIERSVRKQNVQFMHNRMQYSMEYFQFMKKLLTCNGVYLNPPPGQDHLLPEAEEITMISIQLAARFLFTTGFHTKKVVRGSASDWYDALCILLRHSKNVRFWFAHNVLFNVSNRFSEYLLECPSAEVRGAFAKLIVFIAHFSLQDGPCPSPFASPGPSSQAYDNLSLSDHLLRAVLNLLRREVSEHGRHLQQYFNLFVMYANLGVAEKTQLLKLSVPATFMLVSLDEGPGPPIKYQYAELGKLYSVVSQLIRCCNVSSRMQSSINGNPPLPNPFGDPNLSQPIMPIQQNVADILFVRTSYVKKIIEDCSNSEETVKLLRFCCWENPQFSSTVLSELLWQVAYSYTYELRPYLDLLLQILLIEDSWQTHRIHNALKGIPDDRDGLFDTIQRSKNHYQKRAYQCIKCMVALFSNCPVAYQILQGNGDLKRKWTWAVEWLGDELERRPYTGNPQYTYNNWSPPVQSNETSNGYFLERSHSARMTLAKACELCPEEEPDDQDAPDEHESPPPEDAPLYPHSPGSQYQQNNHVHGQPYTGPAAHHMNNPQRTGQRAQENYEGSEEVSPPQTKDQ
Method in brief: (§1)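 HEK293T lysate (495 µg per sample, in Tris/CHAPS/IGEPAL buffer with protease inhibitors) was treated in triplicate with fragment at 200 µM or with DMSO for 3 h. It was then treated with Biotin-Ahx-Ub-VS (0.5 µM final) for 1 h. Labelled DUBs were NeutrAvidin-enriched, digested with LysC and trypsin, and run by diaPASEF LC-MS/MS. Spectronaut label-free quantities were global-median-normalised. Values are average log2 ratios fragment/DMSO by unpaired t-test, using proteins with ≥2 unique peptides.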

UniProt O00487 = molecular target: UniProt O00487
Chain of UniProt O00487 (O00487 whole entry): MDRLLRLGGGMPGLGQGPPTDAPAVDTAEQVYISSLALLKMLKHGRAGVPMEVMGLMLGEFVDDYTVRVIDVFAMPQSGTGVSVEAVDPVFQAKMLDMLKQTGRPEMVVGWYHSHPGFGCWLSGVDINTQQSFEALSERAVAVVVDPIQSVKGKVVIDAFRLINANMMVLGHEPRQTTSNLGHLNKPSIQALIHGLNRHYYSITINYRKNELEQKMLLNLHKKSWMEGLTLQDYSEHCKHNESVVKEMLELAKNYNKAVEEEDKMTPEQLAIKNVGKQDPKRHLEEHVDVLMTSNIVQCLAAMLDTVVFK
Method in brief: as §1

UniProt O00507 = molecular target: UniProt O00507
Method in brief: as §1

UniProt P51784 = molecular target: UniProt P51784
Chain of UniProt P51784 (P51784 whole entry): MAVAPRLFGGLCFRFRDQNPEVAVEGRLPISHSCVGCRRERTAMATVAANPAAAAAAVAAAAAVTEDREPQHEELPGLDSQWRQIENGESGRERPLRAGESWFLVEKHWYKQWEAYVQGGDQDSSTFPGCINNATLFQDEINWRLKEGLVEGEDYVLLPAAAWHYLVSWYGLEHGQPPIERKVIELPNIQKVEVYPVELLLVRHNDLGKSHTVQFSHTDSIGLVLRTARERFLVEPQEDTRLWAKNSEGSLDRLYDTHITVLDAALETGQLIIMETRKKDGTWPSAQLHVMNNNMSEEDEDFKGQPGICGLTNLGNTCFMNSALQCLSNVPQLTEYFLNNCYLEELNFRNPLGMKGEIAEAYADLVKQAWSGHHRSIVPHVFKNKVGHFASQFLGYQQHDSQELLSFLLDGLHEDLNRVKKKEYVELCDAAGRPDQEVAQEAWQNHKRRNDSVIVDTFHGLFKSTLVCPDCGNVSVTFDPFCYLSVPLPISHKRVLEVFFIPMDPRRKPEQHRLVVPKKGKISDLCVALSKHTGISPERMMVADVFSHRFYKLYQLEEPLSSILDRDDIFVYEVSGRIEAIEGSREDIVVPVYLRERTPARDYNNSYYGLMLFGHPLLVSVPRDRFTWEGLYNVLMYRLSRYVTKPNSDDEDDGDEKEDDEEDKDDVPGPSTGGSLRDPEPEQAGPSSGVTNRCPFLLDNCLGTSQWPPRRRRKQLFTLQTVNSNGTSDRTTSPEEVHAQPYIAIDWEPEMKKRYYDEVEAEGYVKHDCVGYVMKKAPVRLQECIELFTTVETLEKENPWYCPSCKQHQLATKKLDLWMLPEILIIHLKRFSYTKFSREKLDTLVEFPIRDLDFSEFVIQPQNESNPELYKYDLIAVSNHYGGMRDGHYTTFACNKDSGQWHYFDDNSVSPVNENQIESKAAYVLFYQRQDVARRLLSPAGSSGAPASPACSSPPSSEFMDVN
Method in brief: as §1

UniProt Q5T2D3 = molecular target: T1, UniProt Q5T2D3
T1 sequence (whole entry): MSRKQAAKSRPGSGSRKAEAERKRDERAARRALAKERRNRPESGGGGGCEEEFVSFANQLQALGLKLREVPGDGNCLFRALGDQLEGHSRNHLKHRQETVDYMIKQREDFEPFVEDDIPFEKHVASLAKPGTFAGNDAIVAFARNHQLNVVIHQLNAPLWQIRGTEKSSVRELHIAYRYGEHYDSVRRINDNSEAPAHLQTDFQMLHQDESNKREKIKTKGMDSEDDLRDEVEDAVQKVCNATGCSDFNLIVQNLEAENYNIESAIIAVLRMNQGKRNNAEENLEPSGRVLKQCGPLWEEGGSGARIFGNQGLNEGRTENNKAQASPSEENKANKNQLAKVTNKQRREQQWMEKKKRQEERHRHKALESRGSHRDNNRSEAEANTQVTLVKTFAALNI
Method in brief: as §1

UniProt Q8TE49 = molecular target: T2, UniProt Q8TE49
T2 sequence (whole entry): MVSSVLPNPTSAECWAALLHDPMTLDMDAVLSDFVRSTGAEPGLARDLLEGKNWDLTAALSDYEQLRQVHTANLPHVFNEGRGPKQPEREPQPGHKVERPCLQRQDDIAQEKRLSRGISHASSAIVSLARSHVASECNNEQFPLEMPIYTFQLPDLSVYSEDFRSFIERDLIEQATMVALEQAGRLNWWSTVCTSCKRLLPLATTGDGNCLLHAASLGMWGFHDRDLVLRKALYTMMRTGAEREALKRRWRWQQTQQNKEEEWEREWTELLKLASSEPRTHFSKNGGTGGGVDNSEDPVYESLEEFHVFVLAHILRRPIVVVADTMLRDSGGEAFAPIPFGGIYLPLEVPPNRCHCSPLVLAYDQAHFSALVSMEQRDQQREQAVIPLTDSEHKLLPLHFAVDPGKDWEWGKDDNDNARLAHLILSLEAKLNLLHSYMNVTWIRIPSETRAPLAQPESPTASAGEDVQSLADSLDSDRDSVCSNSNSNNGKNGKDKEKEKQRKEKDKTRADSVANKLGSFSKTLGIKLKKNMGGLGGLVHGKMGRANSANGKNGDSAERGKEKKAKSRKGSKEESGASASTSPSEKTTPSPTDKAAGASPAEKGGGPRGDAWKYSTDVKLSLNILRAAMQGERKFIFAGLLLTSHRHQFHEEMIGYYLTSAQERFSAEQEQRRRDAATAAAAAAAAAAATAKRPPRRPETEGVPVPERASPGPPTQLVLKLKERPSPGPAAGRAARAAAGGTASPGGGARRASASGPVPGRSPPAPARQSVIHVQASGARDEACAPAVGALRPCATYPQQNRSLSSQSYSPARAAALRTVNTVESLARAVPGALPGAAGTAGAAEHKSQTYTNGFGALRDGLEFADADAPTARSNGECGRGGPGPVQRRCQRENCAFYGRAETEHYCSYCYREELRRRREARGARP
Method in brief: as §1

UniProt Q9P2H5 = molecular target: T3, UniProt Q9P2H5
T3 sequence (whole entry): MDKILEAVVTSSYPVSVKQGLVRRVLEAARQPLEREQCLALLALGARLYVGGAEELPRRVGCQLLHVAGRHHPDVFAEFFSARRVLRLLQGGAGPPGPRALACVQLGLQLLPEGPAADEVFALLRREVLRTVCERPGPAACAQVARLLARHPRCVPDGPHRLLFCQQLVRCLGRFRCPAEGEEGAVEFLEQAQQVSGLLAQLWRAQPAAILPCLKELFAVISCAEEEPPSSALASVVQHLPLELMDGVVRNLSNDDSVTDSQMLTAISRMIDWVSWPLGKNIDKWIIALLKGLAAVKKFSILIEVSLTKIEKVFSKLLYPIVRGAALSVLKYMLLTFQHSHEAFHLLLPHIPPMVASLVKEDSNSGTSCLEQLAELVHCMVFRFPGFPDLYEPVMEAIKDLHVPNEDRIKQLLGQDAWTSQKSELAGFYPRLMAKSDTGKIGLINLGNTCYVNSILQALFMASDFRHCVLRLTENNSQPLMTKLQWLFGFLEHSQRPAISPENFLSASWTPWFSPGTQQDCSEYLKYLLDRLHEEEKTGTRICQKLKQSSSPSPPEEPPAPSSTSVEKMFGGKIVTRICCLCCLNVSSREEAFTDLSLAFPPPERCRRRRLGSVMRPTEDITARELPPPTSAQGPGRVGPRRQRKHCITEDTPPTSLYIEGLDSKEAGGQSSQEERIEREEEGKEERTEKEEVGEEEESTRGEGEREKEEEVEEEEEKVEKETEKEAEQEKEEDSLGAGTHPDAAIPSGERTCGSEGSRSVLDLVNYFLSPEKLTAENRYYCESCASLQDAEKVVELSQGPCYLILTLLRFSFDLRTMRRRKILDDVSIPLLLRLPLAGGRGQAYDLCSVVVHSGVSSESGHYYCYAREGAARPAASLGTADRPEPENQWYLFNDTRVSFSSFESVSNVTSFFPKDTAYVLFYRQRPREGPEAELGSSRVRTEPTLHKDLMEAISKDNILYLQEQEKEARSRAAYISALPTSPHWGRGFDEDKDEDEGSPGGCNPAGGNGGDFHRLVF
Method in brief: as §1

UniProt Q9UGI0 = molecular target: T4, UniProt Q9UGI0
T4 sequence (whole entry): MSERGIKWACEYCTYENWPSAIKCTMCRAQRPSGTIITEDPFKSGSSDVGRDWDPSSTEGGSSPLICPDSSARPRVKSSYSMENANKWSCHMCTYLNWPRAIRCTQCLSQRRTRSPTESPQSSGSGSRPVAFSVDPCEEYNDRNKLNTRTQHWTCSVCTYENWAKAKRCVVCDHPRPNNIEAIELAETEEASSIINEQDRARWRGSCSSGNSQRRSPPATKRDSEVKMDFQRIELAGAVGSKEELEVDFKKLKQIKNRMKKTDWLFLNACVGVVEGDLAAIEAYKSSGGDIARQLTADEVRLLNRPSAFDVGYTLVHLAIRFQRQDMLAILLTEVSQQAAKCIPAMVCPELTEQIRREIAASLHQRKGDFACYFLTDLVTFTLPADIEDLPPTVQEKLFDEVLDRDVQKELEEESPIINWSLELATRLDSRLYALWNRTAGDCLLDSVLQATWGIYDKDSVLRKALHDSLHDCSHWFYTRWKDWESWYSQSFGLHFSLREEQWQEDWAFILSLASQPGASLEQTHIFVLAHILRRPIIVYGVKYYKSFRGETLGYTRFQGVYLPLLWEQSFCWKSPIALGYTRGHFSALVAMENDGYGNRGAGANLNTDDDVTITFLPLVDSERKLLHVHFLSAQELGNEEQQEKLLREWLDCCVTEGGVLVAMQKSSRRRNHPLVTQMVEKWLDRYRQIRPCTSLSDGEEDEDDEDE
Method in brief: as §1

YOD1 = molecular target: T5, YOD1 (UniProt Q5VVQ6)
T5 sequence (whole entry): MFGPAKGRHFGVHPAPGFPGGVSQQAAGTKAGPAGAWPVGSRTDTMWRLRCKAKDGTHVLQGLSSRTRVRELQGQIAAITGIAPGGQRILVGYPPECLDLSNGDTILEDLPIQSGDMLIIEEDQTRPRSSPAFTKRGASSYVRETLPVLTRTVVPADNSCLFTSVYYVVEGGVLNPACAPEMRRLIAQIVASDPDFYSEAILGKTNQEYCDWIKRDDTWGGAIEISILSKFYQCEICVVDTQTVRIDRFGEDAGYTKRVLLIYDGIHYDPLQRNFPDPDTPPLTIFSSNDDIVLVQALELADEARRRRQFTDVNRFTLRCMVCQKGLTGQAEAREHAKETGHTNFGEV
Method in brief: as §1

Measured: log2 ratio of Biotin-Ahx-Ub-VS probe labelling

Cc1ccc(CN(C)C(=O)CCl)o1
inactive: USP9X -0.23 | UniProt O00487 -0.0611 | UniProt O00507 0.383 | UniProt P51784 0.146 | UniProt Q5T2D3 -0.109 | UniProt Q8TE49 -0.671 | UniProt Q9P2H5 -0.321 | UniProt Q9UGI0 -0.57 | YOD1 0.384
